The values that follow come from the supplement of paper PMC10681739.
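Wherever RUNX1 binding intensity (PBM fluorescence), RUNX1 alone is given: Full-length recombinant human RUNX1 bound to double-stranded 36-bp genomic probes on a high-density microarray, scored as Alexa488 fluorescence per spot via anti-RUNX1 antibody, median of four replicate spots.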

In one test the target is T1, ETS1 (UniProt P14921).
T1 sequence: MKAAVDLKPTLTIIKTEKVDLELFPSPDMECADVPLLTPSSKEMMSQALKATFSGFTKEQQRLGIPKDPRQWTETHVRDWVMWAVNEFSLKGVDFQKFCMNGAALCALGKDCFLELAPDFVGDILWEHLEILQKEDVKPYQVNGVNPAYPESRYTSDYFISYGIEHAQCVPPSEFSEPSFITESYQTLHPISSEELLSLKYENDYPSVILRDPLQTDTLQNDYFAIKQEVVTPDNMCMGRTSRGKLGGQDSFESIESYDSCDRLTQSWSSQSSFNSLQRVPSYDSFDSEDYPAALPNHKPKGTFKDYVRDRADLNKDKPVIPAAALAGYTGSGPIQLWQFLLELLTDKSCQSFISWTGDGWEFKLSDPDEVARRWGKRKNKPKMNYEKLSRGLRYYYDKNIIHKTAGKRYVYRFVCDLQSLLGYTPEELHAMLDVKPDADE
Nature of the test: ETS1 binding intensity (PBM fluorescence), ETS1 alone (arbitrary fluorescence units); higher = stronger binding. The conditions noted are these: ETS1 concentration 1 nM; RUNX1 concentration 0 nM.
For the sequence ATAGTCTCTTCCTGTGTTGCAAACCACAGGTCCACC, the ETS1 binding intensity was 743.

As for CCTCAATTTCCTGGCCAGAGAAACCACTGCCTCTCA, the ETS1 binding intensity stood at 546.

TTGATTGGAGCAGGATGTGGTCAGAACAGTATGCAG registered an ETS1 binding intensity of 3190.

The sequence ATAGACTCAGGAAGTGATTGTGGTAAGATTCTATAT returned an ETS1 binding intensity of 1460.

With CAAGCCAGGAAGAGGGCCCTCACCAGAAACCGCACT, the ETS1 binding intensity is 407.

For the sequence TCTGTCGTCCCACTTCCTGCTGCGGTTTCCACCTCG, the ETS1 binding intensity was 3340.

The sequence GAAGTCACATCCTGTCTGTTGCGGCAGGGCACAGAG returned an ETS1 binding intensity of 1470.

As for CTCTGGCAGGAAGCTCTGAGGGCTAAACCACAAAAA, the ETS1 binding intensity worked out at 1110.

The sequence CCTTGCTACAGGATGTTTTGACCACGAGCCCAGGAG returned an ETS1 binding intensity of 1440.

Consider ACCCAGTAGGGGCCAGGATGTGGTGAAAAGAGAATT, for which the ETS1 binding intensity turned out to be 1610.

As for CGGCCTCTTCCGGTCACCTGGCCCGTCGCGGTCCCG, the ETS1 binding intensity is 1800.

The sequence TGGGGAACGCTGCGGATGCTGCGGTAAACCATGCGA gave an ETS1 binding intensity of 643.

On to ACTAGAAGCGGAAGTAGTTGTGGGCGCCTTTGCAAC, for which the ETS1 binding intensity is 5720.

Sequence TCGTGTTCTCTTCCGTTCTGTGGTAGCTTTTTGGTA showed an ETS1 binding intensity of 655.

As to GGAAAAGGAAGTGGCTTTGACTTGCGGGCAGGGAGA, the ETS1 binding intensity was 1020.

Sequence CACCTCCTCTCCGGATGCGGTTTGTTCTGCTTGTAG came in with an ETS1 binding intensity of 2580.

The sequence AGCCAACAGGAAGCTGCAGAGACTAAACCACAGCAA came in with an ETS1 binding intensity of 1150.

In turn, AGCTTCCTGTTTGGCCTTGCTGATGTCACCGCATTA registered an ETS1 binding intensity of 729.

TGGTTCCACCGACCGGAAGGGCCACAAGGATCCCCG displayed an ETS1 binding intensity of 5280.

Turning to GTGAGTCACTTCCTGACCATGTGGGTTTTTGGTACG, the ETS1 binding intensity came out at 568.

For the sequence AATGATTACCTAACAGGAAAACCACATTGGTCATTT, the ETS1 binding intensity came out at 1150.

In turn, GAGAAACAGGAAGAGGGGTGGTGGTTACGGAACACG displayed an ETS1 binding intensity of 2290.

Regarding GAAAAAAATGAGCTTCCTTTAACCACAACTGTATTA, the ETS1 binding intensity turned out to be 508.

The sequence AGCTGCATTTCCGGGCAGGCAATGAAACCACAGAGT had an ETS1 binding intensity of 1100.

Take CACTTCCTGTCAAAGCCAGTTCCTTAACCGCTTAGG: the ETS1 binding intensity was 1610.

The sequence GCCAACAGGAAGCTGGAAGCCAACCGCACTGTGTGC showed an ETS1 binding intensity of 1190.

TCAAGTTTGGTAACAGGATGTGGTAGGAGGAACACA gave an ETS1 binding intensity of 8320.

The sequence AATCTGAAACAGGAAATAAGTCTGTGGTTGTGTGTT registered an ETS1 binding intensity of 7070.

In the case of AACCATTACAGGATGTGAGATTCAAACCACTAACAG, the ETS1 binding intensity was 2270.

Regarding ATACAGACACAGGAAGTTGTGGGGAGTGCAAAAGCC, the ETS1 binding intensity was determined as 5090.

Sequence ATTTCGCTGAAAACAGGAAACCACGAAGCCCAGATG registered an ETS1 binding intensity of 3270.

TATCTCCTATCTCCAGGAAGTGGTTAGCCCTAGGAG displayed an ETS1 binding intensity of 3210.

With TGCTTCCCTTCCGTTCCGACAGCGAAAACCGCTGCC, the ETS1 binding intensity amounted to 532.

AACAGACAGGATGTGGCCTCTGCCAAAACCACCATC: the ETS1 binding intensity was 3250.

CTCACAGAGCAAGTAGGATGTGGTTTCCAGGGGCTG showed an ETS1 binding intensity of 781.

Turning to GCTCCCGGATGTTCTGGGGATCTGCGGCCGCCTGGC, the ETS1 binding intensity worked out at 1300.

For the sequence AAAGCATTTCCTGCCTTGACTTAACCACAAGACAGG, the ETS1 binding intensity was 1880.

ACTGGCTTCACTTCCTCCGCGGTTCCTCGGAGCCGC registered an ETS1 binding intensity of 497.

For the sequence GCTGATAAAACAGGATGTGGTAAAGAAGCCGGCCAA, the ETS1 binding intensity is 5160.

In turn, TTACACAACAGGAAACTATGTTTAGCGGTTAATCCA came in with an ETS1 binding intensity of 2490.

Another test deals with RUNX1 (UniProt Q01196). Nature of the test: RUNX1 binding intensity (PBM fluorescence), RUNX1 alone (arbitrary fluorescence units); higher = stronger binding. The conditions noted are these: RUNX1 concentration 2 nM; ETS1 concentration 0 nM. As to the method: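 Cooperative gcPBM on 36-bp genomic probes with neighbouring ETS1 and RUNX1 sites. Recombinant human RUNX1 (2 nM) was incubated alone or with ETS1 (25 nM) and detected with anti-RUNX1 antibody plus Alexa488 secondary. Values are medians over 4 replicate spots; the RUNX1+ETS1 data were normalised to the RUNX1-only data. The probes sit in constant array flanks that are not printed.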
Sequence of RUNX1 (Q01196 whole entry): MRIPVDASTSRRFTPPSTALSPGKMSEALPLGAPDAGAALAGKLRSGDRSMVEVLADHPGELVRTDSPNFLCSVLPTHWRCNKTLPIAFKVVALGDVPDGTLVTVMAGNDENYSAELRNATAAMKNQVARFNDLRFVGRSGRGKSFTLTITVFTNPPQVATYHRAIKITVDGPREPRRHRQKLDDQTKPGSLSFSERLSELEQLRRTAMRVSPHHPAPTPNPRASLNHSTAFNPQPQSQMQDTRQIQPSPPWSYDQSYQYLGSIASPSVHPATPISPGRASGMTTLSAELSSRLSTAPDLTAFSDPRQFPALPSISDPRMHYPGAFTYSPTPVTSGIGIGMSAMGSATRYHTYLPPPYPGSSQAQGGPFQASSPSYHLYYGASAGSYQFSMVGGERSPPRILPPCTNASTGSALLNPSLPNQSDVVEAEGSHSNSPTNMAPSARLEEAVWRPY
As to ATAGTCTCTTCCTGTGTTGCAAACCACAGGTCCACC, the RUNX1 binding intensity was 1050.

The sequence CCTCAATTTCCTGGCCAGAGAAACCACTGCCTCTCA gave an RUNX1 binding intensity of 1030.

For TTGATTGGAGCAGGATGTGGTCAGAACAGTATGCAG, the RUNX1 binding intensity is 794.

ATAGACTCAGGAAGTGATTGTGGTAAGATTCTATAT yielded an RUNX1 binding intensity of 829.

Consider CAAGCCAGGAAGAGGGCCCTCACCAGAAACCGCACT, for which the RUNX1 binding intensity was determined as 907.

TCTGTCGTCCCACTTCCTGCTGCGGTTTCCACCTCG yielded an RUNX1 binding intensity of 8620.

Consider GAAGTCACATCCTGTCTGTTGCGGCAGGGCACAGAG, for which the RUNX1 binding intensity turned out to be 756.

As to CTCTGGCAGGAAGCTCTGAGGGCTAAACCACAAAAA, the RUNX1 binding intensity was 989.

In the case of CCTTGCTACAGGATGTTTTGACCACGAGCCCAGGAG, the RUNX1 binding intensity worked out at 1090.

ACCCAGTAGGGGCCAGGATGTGGTGAAAAGAGAATT had an RUNX1 binding intensity of 728.

CGGCCTCTTCCGGTCACCTGGCCCGTCGCGGTCCCG came in with an RUNX1 binding intensity of 1040.

As to TGGGGAACGCTGCGGATGCTGCGGTAAACCATGCGA, the RUNX1 binding intensity is 1040.

In the case of ACTAGAAGCGGAAGTAGTTGTGGGCGCCTTTGCAAC, the RUNX1 binding intensity is 662.

On to TCGTGTTCTCTTCCGTTCTGTGGTAGCTTTTTGGTA, for which the RUNX1 binding intensity is 1470.

Consider GGAAAAGGAAGTGGCTTTGACTTGCGGGCAGGGAGA, for which the RUNX1 binding intensity turned out to be 733.

The sequence CACCTCCTCTCCGGATGCGGTTTGTTCTGCTTGTAG returned an RUNX1 binding intensity of 2210.

In turn, AGCCAACAGGAAGCTGCAGAGACTAAACCACAGCAA returned an RUNX1 binding intensity of 879.

Take AGCTTCCTGTTTGGCCTTGCTGATGTCACCGCATTA: the RUNX1 binding intensity was 932.

The sequence TGGTTCCACCGACCGGAAGGGCCACAAGGATCCCCG registered an RUNX1 binding intensity of 659.

As for GTGAGTCACTTCCTGACCATGTGGGTTTTTGGTACG, the RUNX1 binding intensity is 823.

For the sequence AATGATTACCTAACAGGAAAACCACATTGGTCATTT, the RUNX1 binding intensity amounted to 1180.

The sequence GAGAAACAGGAAGAGGGGTGGTGGTTACGGAACACG yielded an RUNX1 binding intensity of 807.

Consider GAAAAAAATGAGCTTCCTTTAACCACAACTGTATTA, for which the RUNX1 binding intensity is 1350.

Consider AGCTGCATTTCCGGGCAGGCAATGAAACCACAGAGT, for which the RUNX1 binding intensity amounted to 918.

With CACTTCCTGTCAAAGCCAGTTCCTTAACCGCTTAGG, the RUNX1 binding intensity was 948.

The sequence GCCAACAGGAAGCTGGAAGCCAACCGCACTGTGTGC came in with an RUNX1 binding intensity of 899.

As for TCAAGTTTGGTAACAGGATGTGGTAGGAGGAACACA, the RUNX1 binding intensity is 747.

AATCTGAAACAGGAAATAAGTCTGTGGTTGTGTGTT returned an RUNX1 binding intensity of 833.

Sequence AACCATTACAGGATGTGAGATTCAAACCACTAACAG displayed an RUNX1 binding intensity of 849.

ATACAGACACAGGAAGTTGTGGGGAGTGCAAAAGCC returned an RUNX1 binding intensity of 798.

Take ATTTCGCTGAAAACAGGAAACCACGAAGCCCAGATG: the RUNX1 binding intensity worked out at 899.

In turn, TATCTCCTATCTCCAGGAAGTGGTTAGCCCTAGGAG returned an RUNX1 binding intensity of 811.

Sequence TGCTTCCCTTCCGTTCCGACAGCGAAAACCGCTGCC registered an RUNX1 binding intensity of 998.

For the sequence AACAGACAGGATGTGGCCTCTGCCAAAACCACCATC, the RUNX1 binding intensity came out at 869.

As to CTCACAGAGCAAGTAGGATGTGGTTTCCAGGGGCTG, the RUNX1 binding intensity stood at 800.

On to GCTCCCGGATGTTCTGGGGATCTGCGGCCGCCTGGC, for which the RUNX1 binding intensity is 751.

As to AAAGCATTTCCTGCCTTGACTTAACCACAAGACAGG, the RUNX1 binding intensity was 1460.

ACTGGCTTCACTTCCTCCGCGGTTCCTCGGAGCCGC showed an RUNX1 binding intensity of 917.

In the case of GCTGATAAAACAGGATGTGGTAAAGAAGCCGGCCAA, the RUNX1 binding intensity is 817.

TTACACAACAGGAAACTATGTTTAGCGGTTAATCCA had an RUNX1 binding intensity of 885.
